Records with an inconclusive call do not appear. Activity calls are given as the source filed them. Calls follow the shape of the dose curve; as a rule, active = well fitted curve in either direction with a large enough effect (not every such curve was filed as active); inconclusive = small, poorly fitted or top-dose-only effect, or another doubt; inactive = flat fitted curve, though single readings scatter.
% is scaled to controls: 0 for no effect and ±100 for the full control effect.

One assay in a line: AP1 Signaling Pathway (AID 357). The note with it: ME-180 (cervical carcinoma) AP-1-bla reporter, EGF-induced, beta-lactamase ratio, 5 h; at 17.2 µM (top of the series) unless noted. The method in brief: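 Titration-series screen for positive or negative modulators of EC50 EGF-induced signaling in ME-180 cells carrying an AP-1-driven beta-lactamase reporter. After 5 hours at 37 degrees Celsius, CCF4 460nm/530nm emission ratio gave %Activity; AC50 values derived.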
On to `Cc1[nH]nc2c1C(CCc1ccccc1)C(C#N)=C(N)O2` (stereo not given), for which the activity change, negative = inhibition is -6.35% (inactive).
The same measure, in the same setting: the same measure for `CC(Sc1ccc2ccccc2n1)C(=O)O` (stereo not given): 14.7% (inactive); for `O=S1CCCSC1c1cccnc1` (stereo not given): 5.36% (inactive); for `Clc1nc(-c2n[nH]nc2Cl)n[nH]1`: 14.2% (inactive).
Still for that read-out and setting: the value for `CC(=O)C1=C(O)C(=O)N(Cc2cccnc2)C1c1ccccc1Cl` (stereo not given) was 3.06% (inactive); that for `CCOC(=O)c1[nH]c2ccc(OC)cc2c1NC(=O)CCN1CCCC(C)C1` (stereo not given) was -2.35% (inactive); that for `COc1ccc(C(=O)/C=C/Nc2cccc(C)n2)cc1OC` was -16.3% (inactive).
For `CS(=O)(=O)CCC(C(=O)n1nnc2ccccc21)N1C(=O)c2ccccc2C1=O` (stereo not given), the activity change, negative = inhibition is -2.33% (inactive).
`CNC(=O)C1CC(=O)N(Cc2ccccc2)C(=Nc2ccc(OC)cc2)S1` (stereo not given): the activity change, negative = inhibition was -3.9% (inactive).
Still for that read-out and setting: the value for `NC(=O)c1cc(-c2ccccc2)nc(Oc2ccccc2)n1` was -14.4% (inactive); that for `Nc1ccc2ncccc2c1N` was 5.69% (inactive); that for `CC1(C)Cc2c(sc3ncn4nc(-c5ccco5)nc4c23)CO1` was -5.24% (inactive).
Same read-out and setting: the same measure for `C=CCOc1nc2c(c(=O)n(C)c(=O)n2C)n1Cc1ccc(Cl)cc1`: -1.14% (inactive); for `CC(C)Cc1nc(N2CCOCC2)c(C#N)c2c1COC(C)(C)C2`: 0.834% (inactive); for `Oc1ccc2c(c1)C1CCCC1(N1CCOCC1)O2` (stereo not given): -13.6% (inactive).
Same read-out and setting: the same measure for `COc1ccc(NC(=O)Nc2cccc(C(=O)N3CCOCC3)c2)cc1OC`: 3.36% (inactive); for `CCc1cc(=O)oc2cc(C)c(CN3CCCC3)c(O)c12`: -8.92% (inactive); for `C=CCNc1sc(C(=O)C2CC2)c(N)c1C#N`: -5.75% (inactive).
With `Cn1ncc2c(Nc3ccccc3Br)ncnc21`, the activity change, negative = inhibition was 5.55% (inactive).
Turning to `CCCCOc1ccc(-c2nnc(N)s2)cc1`, the activity change, negative = inhibition was 2.03% (inactive).
Still for that read-out and setting: the value for `N#CCCSc1nc(N2CCOCC2)c2c(c1C#N)CCCC2` was -2.29% (inactive).
`COc1cccc(/C=C2/CN(C)CC3=C2OC(N)=C(C#N)C3c2cccc(OC)c2)c1` (stereo not given): the activity change, negative = inhibition is -20.4% (inactive).
The same measure, in the same setting: the same measure for `COc1ccc(OC)c2c1CCC2=O`: -7.3% (inactive); for `O=c1/c(=C/c2ccccn2)sc2n1CN(c1ccccc1)CN=2`: 0.239% (inactive).
`CC(=O)c1cc(C#N)c(SCc2ccncc2)nc1C`: the activity change, negative = inhibition is -9.02% (inactive).
As for `CC1(C)CC(=O)C2=C(C1)OC(N)=C(C#N)C21C(=O)N(CN2CCOCC2)c2ccccc21` (stereo not given), the activity change, negative = inhibition is 15.6% (inactive).
Same read-out and setting: the same measure for `COc1cccc(OC)c1C(=O)Nc1nc2ccc(S(C)(=O)=O)cc2s1`: -25.1% (inactive); for `Cc1ccc2c(=O)c(CN(C)C3CCN(C)CC3)c(C)[nH]c2c1C`: 0.184% (inactive); for `C=CCn1c(-c2ccccc2)n[nH]c1=S`: 6.97% (inactive).
Same read-out and setting: the same measure for `CN(C)c1ccc(C=NCCC2(O)CCOC(C)(C)C2)cc1` (stereo not given): 0.733% (inactive); for `CCC(CC)n1[nH]c(=O)cc1N`: -9.54% (inactive); for `Cn1c(OCc2ccc3c(c2)OCO3)nc2c1c(=O)n(Cc1cccc(Cl)c1)c(=O)n2C`: -15.5% (inactive).
On to `COC(=O)C1=C(C)N=C2SC(C)C(=O)N2C1c1ccc(C(=O)OC)cc1` (stereo not given), for which the activity change, negative = inhibition was -9.79% (inactive).
Turning to `C=CCNc1nc(N2CCOCC2)c(C#N)c2c1CN(C)CC2`, the activity change, negative = inhibition is 4.63% (inactive).
Turning to `COC(=O)CSCC(=O)Nc1cc2c(cc1C(C)=O)OCO2`, the activity change, negative = inhibition was -1.75% (inactive).
In the case of `COc1cccc(-c2nnc3sc(-c4ccc(Cl)cc4)nn23)c1`, the activity change, negative = inhibition was 5.29% (inactive).
On the same count and under the same terms, the same measure for `CCOc1nc(-c2ccncc2)nc2ccccc12`: -12% (inactive); for `COCCN(C(=O)Nc1ccccc1)c1ccccc1C`: -9.46% (inactive); for `CCOC(=O)C(C#N)C(Cc1ccccc1)c1ccco1` (stereo not given): -10.1% (inactive).
On to `COc1ccc2[nH]c(C)c(C(=O)CN3CC(C)OC(C)C3)c2c1` (stereo not given), for which the activity change, negative = inhibition is 0.748% (inactive).

A further assay can be described thus: NFAT Signaling Pathway (AID 444).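 Also: carbachol stimulus at about its EC50 of 1 µM final.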 To be noted: Jurkat NFAT-bla M1, carbachol, beta-lactamase ratio, 5 h; at 17.2 µM (top of the series) unless noted. The method in brief:
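Jurkat cells with NFAT-driven β-lactamase reporter and co-expressed M1 receptor, stimulated with carbachol (final 1 uM, ~EC50), compound titration, 5 h at 37 °C. CCF4 loaded 1 h at RT; 460/530 nm ratio gave %activity and AC50.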
On to `Cc1[nH]nc2c1C(CCc1ccccc1)C(C#N)=C(N)O2` (stereo not given), for which the activity change, negative = inhibition was 10.3% (inactive).
Same read-out and setting: the value for `CC(Sc1ccc2ccccc2n1)C(=O)O` (stereo not given) was 9.86% (inactive); that for `O=S1CCCSC1c1cccnc1` (stereo not given) was 9.76% (inactive).
Still for that read-out and setting: the value for `Clc1nc(-c2n[nH]nc2Cl)n[nH]1` was -2.11% (inactive); that for `CC(=O)C1=C(O)C(=O)N(Cc2cccnc2)C1c1ccccc1Cl` (stereo not given) was 3.26% (inactive).
For `CCOC(=O)c1[nH]c2ccc(OC)cc2c1NC(=O)CCN1CCCC(C)C1` (stereo not given), the activity change, negative = inhibition is -82.5% (active).
Take `COc1ccc(C(=O)/C=C/Nc2cccc(C)n2)cc1OC`: the activity change, negative = inhibition was 22.7% (inactive).
Turning to `CS(=O)(=O)CCC(C(=O)n1nnc2ccccc21)N1C(=O)c2ccccc2C1=O` (stereo not given), the activity change, negative = inhibition was -13.1% (inactive).
Take `CNC(=O)C1CC(=O)N(Cc2ccccc2)C(=Nc2ccc(OC)cc2)S1` (stereo not given): the activity change, negative = inhibition is 4.86% (inactive).
As for `NC(=O)c1cc(-c2ccccc2)nc(Oc2ccccc2)n1`, the activity change, negative = inhibition is -25.9% (inactive).
Still for that read-out and setting: the same measure for `Nc1ccc2ncccc2c1N`: -85.4% (active).
On to `CC1(C)Cc2c(sc3ncn4nc(-c5ccco5)nc4c23)CO1`, for which the activity change, negative = inhibition was 8.04% (inactive).
Take `C=CCOc1nc2c(c(=O)n(C)c(=O)n2C)n1Cc1ccc(Cl)cc1`: the activity change, negative = inhibition was -8.76% (inactive).
On the same count and under the same terms, the same measure for `CC(C)Cc1nc(N2CCOCC2)c(C#N)c2c1COC(C)(C)C2`: -9.76% (inactive); for `Oc1ccc2c(c1)C1CCCC1(N1CCOCC1)O2` (stereo not given): 16.1% (inactive).
The same measure, in the same setting: the value for `COc1ccc(NC(=O)Nc2cccc(C(=O)N3CCOCC3)c2)cc1OC` was -1.43% (inactive).
Take `CCc1cc(=O)oc2cc(C)c(CN3CCCC3)c(O)c12`: the activity change, negative = inhibition was -9.64% (inactive).
On the same count and under the same terms, the same measure for `C=CCNc1sc(C(=O)C2CC2)c(N)c1C#N`: 4.81% (inactive).
On the same count and under the same terms, the value for `Cn1ncc2c(Nc3ccccc3Br)ncnc21` was 17% (inactive); that for `CCCCOc1ccc(-c2nnc(N)s2)cc1` was 25.3% (inactive); that for `N#CCCSc1nc(N2CCOCC2)c2c(c1C#N)CCCC2` was 13.2% (inactive).
Regarding `COc1cccc(/C=C2/CN(C)CC3=C2OC(N)=C(C#N)C3c2cccc(OC)c2)c1` (stereo not given), the activity change, negative = inhibition was -0.393% (inactive).
The same measure, in the same setting: the value for `COc1ccc(OC)c2c1CCC2=O` was -3.76% (inactive).
The same measure, in the same setting: the value for `O=c1/c(=C/c2ccccn2)sc2n1CN(c1ccccc1)CN=2` was -24.9% (inactive); that for `CC(=O)c1cc(C#N)c(SCc2ccncc2)nc1C` was -4.04% (inactive); that for `CC1(C)CC(=O)C2=C(C1)OC(N)=C(C#N)C21C(=O)N(CN2CCOCC2)c2ccccc21` (stereo not given) was 1.95% (inactive).
As for `COc1cccc(OC)c1C(=O)Nc1nc2ccc(S(C)(=O)=O)cc2s1`, the activity change, negative = inhibition was 21% (inactive).
The same measure, in the same setting: the value for `Cc1ccc2c(=O)c(CN(C)C3CCN(C)CC3)c(C)[nH]c2c1C` was -6.29% (inactive); that for `C=CCn1c(-c2ccccc2)n[nH]c1=S` was -4.63% (inactive); that for `CN(C)c1ccc(C=NCCC2(O)CCOC(C)(C)C2)cc1` (stereo not given) was 4.94% (inactive).
Still for that read-out and setting: the value for `CCC(CC)n1[nH]c(=O)cc1N` was 14.2% (inactive); that for `Cn1c(OCc2ccc3c(c2)OCO3)nc2c1c(=O)n(Cc1cccc(Cl)c1)c(=O)n2C` was 1.55% (inactive).
On to `COC(=O)C1=C(C)N=C2SC(C)C(=O)N2C1c1ccc(C(=O)OC)cc1` (stereo not given), for which the activity change, negative = inhibition was -6.71% (inactive).
In the case of `C=CCNc1nc(N2CCOCC2)c(C#N)c2c1CN(C)CC2`, the activity change, negative = inhibition was -4.25% (inactive).
With `COC(=O)CSCC(=O)Nc1cc2c(cc1C(C)=O)OCO2`, the activity change, negative = inhibition is 29.7% (inactive).
Take `COc1cccc(-c2nnc3sc(-c4ccc(Cl)cc4)nn23)c1`: the activity change, negative = inhibition is -1.08% (inactive).
The same measure, in the same setting: the same measure for `CCOc1nc(-c2ccncc2)nc2ccccc12`: 2.73% (inactive).
Same read-out and setting: the value for `COCCN(C(=O)Nc1ccccc1)c1ccccc1C` was -0.712% (inactive); that for `CCOC(=O)C(C#N)C(Cc1ccccc1)c1ccco1` (stereo not given) was -8.09% (inactive).
Regarding `COc1ccc2[nH]c(C)c(C(=O)CN3CC(C)OC(C)C3)c2c1` (stereo not given), the activity change, negative = inhibition was -1.69% (inactive).

The values above are taken from PubChem BioAssay (NCATS).
